Source: PubChem (The Scripps Research Institute Molecular Screening Center)
This is a sample that favours compounds with a hit; in the whole collection about 4.8% have one here.
DAX1 inh-1 – DAX1 (NR0B1) inhibitors, primary screen, cell-based, HEK293, Gal4-DAX1, luciferase luminescence; Nuclear receptor subfamily 0 group B member 1 (Homo sapiens), P51843; HEK293 Gal4-DAX1 luciferase reporter; inhibition, % at 6.75 µM; 340,000 compounds, 0.99% hits;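 active means inhibition above the mean over all tested compounds plus 3 SD, cut at about 4.2% in these data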;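 further: 0% = DAX1-transfected cells with DMSO and 100% = empty-vector control cells with DMSO; inhibition shows as a rise in luminescence from relieved DAX1 repression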
Target sequence (P51843 207-470 limits assumed): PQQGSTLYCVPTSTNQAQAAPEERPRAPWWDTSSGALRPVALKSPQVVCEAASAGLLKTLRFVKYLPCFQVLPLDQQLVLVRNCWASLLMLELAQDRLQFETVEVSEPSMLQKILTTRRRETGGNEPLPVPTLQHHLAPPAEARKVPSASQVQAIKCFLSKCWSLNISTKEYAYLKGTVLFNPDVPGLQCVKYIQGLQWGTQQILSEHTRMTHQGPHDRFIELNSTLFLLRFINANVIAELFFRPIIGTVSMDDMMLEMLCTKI
ssDAF12 agonist – S. stercoralis DAF-12 nuclear receptor activators, primary screen, cell-based, luminescence, HEK293, GRIP1 co-expression, lit1-tk-luc; Nuclear hormone receptor DAF-12 (Strongyloides stercoralis); HEK293 ssDAF-12/GRIP1 lit1-tk-luc reporter; % of 3 µM dafachronic acid response; activation, % at 6.8 µM; 370,000 compounds, 1% hits; AID 652126, 2013;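 active means activation above the mean over all tested compounds plus 3 SD, cut at about 0.9% in these data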;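 further: 0% = DMSO-only wells and 100% = 3 µM delta7-dafachronic acid wells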
hgDAF12 agonist – H. glycines DAF-12 receptor agonists, primary screen, cell-based, luminescence, HEK293, GAL4 fusion, UAS-luciferase; Nuclear hormone receptor DAF-12 (Heterodera glycines), GAL4 fusion; HEK293 GAL4-hgDAF12 UAS-luciferase reporter, agonist luminescence; normalized to butyrate control; activation, % at 6.8 µM; 370,000 compounds, 1.8% hits;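 active means activation above a cutoff set at the mean of all screened compounds plus 3 SD, cut at about 10% in these data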;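 further: 0% = DMSO wells and 100% = sodium butyrate wells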
hcDAF12 agonist – H. contortus DAF-12 nuclear receptor activators, primary screen, cell-based, luminescence, HEK293, lit1-tk-luc reporter; AID 652067, 2013; activation, % at 6.8 µM; HEK293 hcDAF-12 lit1-tk-luc reporter; 0% DMSO, 100% Δ7-dafachronic acid; 370,000 compounds, 1.4% hits;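 active means activation above the mean of all tested compounds plus 3 SD, cut at about 5.5% in these data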;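 further: 100% = response to 3 µM Δ7-dafachronic acid high control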
DAX1 inh-2 – DAX1 (NR0B1) inhibitors on StAR promoter, primary screen, cell-based, luminescence, SF-1 (NR5A1), full-length DAX-1; HEK293T StAR-luciferase reporter, SF-1/DAX-1 repression relief; inhibition, % at 6.8 µM; 370,000 compounds, 1.1% hits; AID 652010, 2013;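 active means inhibition above the mean over all tested compounds plus 3 SD, cut at about 3.6% in these data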;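 further: 0% = DAX-1 cells with DMSO and 100% = cells lacking DAX-1 with DMSO; higher inhibition means more luminescence from relief of DAX-1 repression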
SMARCA2 activ – SMARCA2 (BRM) function activators, primary screen, cell-based, luminescence, high throughput; MG213 cells, MMTV-luciferase reporter, dexamethasone, overnight; activation, % at 9.1 µM; 370,000 compounds, 1% hits; AID 652017, 2013; in the data active means activation above about 7.8%;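 further: 0% = vehicle wells and 100% = reference activator wells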
The depositor's hits bear a star; / = no result given.

SMILES	DAX1 inh-1	ssDAF12 agonist	hgDAF12 agonist	hcDAF12 agonist	DAX1 inh-2	SMARCA2 activ
CC(C)C(=O)Nc1nc2cc3c(cc2s1)OCO3	1.4	-0.6	9.9	1.8	0.7	-0.9
COCCNC(=S)N1CCN(c2nc(-c3cccc(OC)c3)cs2)CC1	4.3*	-1.5	0.1	-0.5	-0.7	0.8
Cc1ccccc1NC(=S)NCC1CCC(CNC(=S)Nc2ccccc2C)CC1 (centres undefined)	2.1	-1.1	0.6	-1.2	-0.1	0.5
O=C(CSc1nc2ncc(Cl)cc2[nH]1)N1CCOCC1	1.3	-1.5	-0.6	1.6	-0.8	-6.7
O=C(CCc1nc2ccccc2s1)NCc1ccccc1F	-0.5	-0.8	-1.9	2.4	0.0	-1.7
CCn1c(/C=C/c2ccccc2Cl)nc2ccccc2c1=O	1.6	-0.9	2.1	-1.1	0.1	2.6
Cc1ccc(CN(C)C(=O)c2cc(S(=O)(=O)N3CCOCC3)ccc2F)o1	-0.5	-1.4	-1.2	-1.1	0.2	-2.7
O=C(CSc1nccn1Cc1ccco1)Nc1ccccc1	0.7	-0.2	-0.3	-0.3	0.1	2.5
CCCCN(C)C(=O)Cn1nc(Cc2ccncc2)c2ccccc2c1=O	14.5*	-1.1	-1.2	-1.6	0.0	0.5
Cc1sc2ncnc(NC(C)C(=O)O)c2c1C (centres undefined)	5.3*	-0.5	-1.8	-0.8	0.5	-4.2
CC1(C)CC(=O)C2=C(C1)NC1=C(C(=O)c3ccccc31)C2c1ccc(Cl)cc1 (centres undefined)	-1.1	0.0	-1.0	6.4*	0.0	-5.4
CC(C)(C)OC(=O)N/N=C/c1cccc([N+](=O)[O-])c1	1.9	0.4	11.3*	3.7	4.4*	3.6
CSCCC(NS(=O)(=O)c1cccs1)C(=O)NCc1ccc(C)cc1 (centres undefined)	-0.6	-1.8	-2.6	1.7	-0.2	0.2
COc1ccccc1OCc1cc(C(=O)N2CC3C[C@@H]4CC2C[C@H](C3)C4)no1	2.4	-0.6	12.1*	1.0	3.7*	4.2
COc1cc(C(=O)Cc2nc3ccccc3n2C)cc(OC)c1OC	1.9	0.1	2.8	1.6	0.2	-2.4
CCc1ccc(C(=O)Nc2nc3ccccc3[nH]2)cc1	-4.6	-1.2	-11.7	-4.0	-1.4	-7.5
Cc1ccc(Cn2c(N)nc3ccccc32)cc1	-0.6	-1.7	-4.9	-2.8	-0.9	-3.1
COc1ccc2oc(=O)c(-c3nc4ccccc4o3)cc2c1	1.6	-0.2	3.0	-0.1	0.2	6.8
Cc1oc2c(C)c3oc(=O)c(CCC(=O)NCCCN4CCCC4=O)c(C)c3cc2c1C	4.3*	-1.1	-0.1	-3.7	0.3	1.2
COC(=O)c1scc(C)c1N/N=C(\C)c1ccc(F)cc1	0.0	1.0*	0.6	4.3	1.1	-2.7
Cc1ccccc1CN1CCCCC(NC(=O)C2CCC2)C1=O (centres undefined)	/	1.9*	-1.1	1.0	-0.4	-1.2
Cc1cc(=O)oc2cc(NC(=O)c3ccccc3C(=O)O)ccc12	0.1	-1.0	3.2	-1.7	0.5	2.9
CSc1ccc(S(=O)(=O)NCc2ccc(Cl)cc2Cl)cc1	-0.2	-1.6	-0.5	-1.7	0.5	-0.5
Cn1cnc(S(=O)(=O)Nc2ccccc2N2CCOCC2)c1	/	-1.2	3.5	0.1	0.2	-0.6
CC(=O)Nc1cc(NC(C)=O)c(N=Nc2ccccc2)cc1C	4.7*	-1.5	1.0	-1.6	0.5	5.7
SMILES	DAX1 inh-1	ssDAF12 agonist	hgDAF12 agonist	hcDAF12 agonist	DAX1 inh-2	SMARCA2 activ
O=C(NNC(=O)c1ccc(Br)s1)c1csc(N2CCOCC2)n1	1.8	-0.8	0.9	-1.0	0.0	3.6
O=C(CSc1nnc(NC(=O)c2ccccc2F)s1)Nc1ccccc1F	2.5	-1.6	12.6*	1.7	3.4	4.6
CC1CC(C)(C)CC2(C1)NC(=O)N(CC(=O)Nc1c(F)cccc1F)C2=O (centres undefined)	1.1	-0.5	3.0	0.5	0.1	-0.9
CC(C)[C@@H]1Cc2[nH]n(C)c(=O)c2[C@H](c2ccc(F)cc2)O1	/	-0.4	-2.5	3.2	4.1*	0.6
O=C(O)C1CCN(C(=O)c2ccccc2N2C(=O)[C@@H]3Cc4c([nH]c5ccccc45)C(c4cccc(Cl)c4)N3C2=O)CC1 (some centres undefined)	2.3	1.0*	2.5	5.6*	-0.7	1.9
Cc1cc(NC(=O)CSc2nnc(-c3ccncc3)n2C)n(-c2ccccc2)n1	6.0*	-1.5	-1.4	-1.1	0.4	2.8
O=C(Cc1c[nH]c2ccccc12)OCC(=O)c1ccccc1	0.6	1.2*	2.8	3.4	-0.1	-1.1
Cc1cccc(OCC(=O)Oc2ccc(Cl)cc2)c1	1.0	-1.4	0.6	-1.0	0.0	-1.7
S=C(NNC(=S)Nc1ccc(Cl)cc1)NNc1ccccc1	1.8	0.0	9.1	0.8	-0.5	-2.7
CC(=NCc1ccco1)c1c(C)[nH]n(-c2nc3ccccc3s2)c1=O	-1.6	-2.1	-8.3	-3.0	-1.8	-4.5
COc1ccccc1NC(=O)COc1ccccc1C(=O)c1cnn(-c2ccccc2)c1	-1.0	0.1	12.8*	1.8	0.7	5.2
COc1cc(NS(=O)(=O)c2ccc(N/C=C\C(=O)c3ccc(F)cc3)cc2)nc(OC)n1	1.1	0.1	3.8	6.4*	2.5	2.4
CCOC(=O)C1CCN(C(=O)CCc2nnc3ccc(N4CCC(C)CC4)nn23)CC1	0.7	-1.2	-0.5	-1.6	0.0	-4.2
COc1ccc(Cn2c(C3CC3)nc3ccc(NC(=O)C4CC4)cc3c2=O)cc1	3.2	0.8	11.1*	3.2	2.3	5.5
O=C(NC1CCCCC1)C1c2ccccc2OCC(=O)N1Cc1ccco1 (centres undefined)	/	-0.8	1.2	-1.3	4.4*	2.2
Cc1ccc(S(=O)(=O)CC(=O)NCc2ccc(Cl)cc2)cc1	1.8	-1.2	0.8	-0.5	1.2	0.4
O=C1c2ccccc2NC(c2ccc3c(c2)OCCO3)N1c1ccc2c(c1)OCCO2 (centres undefined)	-1.7	0.2	11.8*	3.6	2.0	2.7
COc1ccc(NC(=O)CN(C)CC(=O)Nc2sc3c(c2C(N)=O)CCC3)cc1	2.8	-1.4	-1.2	-1.4	-3.0	-3.2
Cc1ccc(O)c(-c2cc(-c3cccc(Br)c3)n[nH]2)c1	1.8	-0.4	2.2	1.2	0.0	2.8
O=C(O)CSCc1nc2scc(-c3ccccc3)c2c(=O)[nH]1	5.8*	-1.4	2.8	-1.1	0.0	-1.4
